Screens: PubChem BioAssay, several laboratories
In the library only some 28% were active in any assay of this set; here they are far more common.
CYP2C19 inh = inhibitors of human CYP2C19 | CYP2C19 Supersomes, luciferin-H EGE luminescence, 30 min | inhibition, % at 5 µM | 96,000 tested, 21% active | AID 778;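 active = CYP2C19 inhibition above a set limit at 5 µM in the primary screen, cut at about 50% in these data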
PLK1 kinase inh = blocks human PLK1 kinase activity. recombinant PLK1 kinase, TR-FRET peptide phosphorylation. inhibition, % at 10 µM. 97,000 tested, 0.53% active. AID 619;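 active = inhibition of 50% or more in the single-concentration screen; inactive = inhibition below 50%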
Target sequence (P53350 whole entry, looked up): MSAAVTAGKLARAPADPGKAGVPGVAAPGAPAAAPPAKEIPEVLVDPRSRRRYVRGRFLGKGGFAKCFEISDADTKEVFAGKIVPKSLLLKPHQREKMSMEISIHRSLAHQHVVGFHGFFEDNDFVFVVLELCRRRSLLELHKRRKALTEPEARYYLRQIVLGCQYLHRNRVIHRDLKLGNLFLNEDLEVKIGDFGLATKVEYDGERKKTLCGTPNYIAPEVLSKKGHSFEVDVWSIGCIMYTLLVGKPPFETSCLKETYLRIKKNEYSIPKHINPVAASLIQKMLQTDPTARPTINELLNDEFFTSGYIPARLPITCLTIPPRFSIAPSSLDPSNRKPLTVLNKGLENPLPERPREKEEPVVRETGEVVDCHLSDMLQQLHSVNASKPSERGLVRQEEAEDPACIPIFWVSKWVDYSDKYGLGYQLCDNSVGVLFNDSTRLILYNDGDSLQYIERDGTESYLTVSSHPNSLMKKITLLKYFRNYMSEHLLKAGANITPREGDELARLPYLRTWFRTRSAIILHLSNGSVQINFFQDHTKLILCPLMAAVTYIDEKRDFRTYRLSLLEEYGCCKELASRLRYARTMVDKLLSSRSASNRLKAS
CYP2C9 inhib = blocks human cytochrome P450 2C9 | CYP2C9 Supersomes, luciferin-H conversion, luminescence | inhibition, % at 5 µM | 96,000 tested, 20% active | AID 777;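 active = blocking of liver enzyme CYP2C9 beyond about 50% at 5 µM, limit read from the data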
PLK1 PBD inh = blocks phosphopeptide binding to human Plk1 polo box domain. Plk1 PBD phosphopeptide binding, fluorescence polarization. P53350. AID 693. inhibition, %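 (tested at about 20 µM)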. 97,000 tested, 0.13% active; in the data active = inhibition above about 34%, passing the limit was not always enough
CYP2C19 activ = increases human CYP2C19 enzyme activity | P33261 | recombinant CYP2C19, luciferin-H EGE luminescence; active compounds read high; 0 = fully inhibited enzyme, 1 = untreated enzyme | activation factor at 5 µM | 96,000 tested, under 10 active | AID 1025;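 active = activation factor of at least 2 at 5 µM in the primary screen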
CYP2C9 activ = CYP2C9 (human) activation | 96,000 tested, 1.4% active | activation factor at 5 µM | recombinant CYP2C9, luciferin-H conversion, luminescence; active compounds read high; factor 1 = untreated enzyme, 0 = blocked | P11712;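 active = activation factor of 2 or more for CYP2C9 at a 5 µM dose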
Hits are given with their value; . = inactive; / = not tested or not shown.

SMILES	CYP2C19 inh	PLK1 kinase inh	CYP2C9 inhib	PLK1 PBD inh	CYP2C19 activ	CYP2C9 activ
Cc1ccc(S(=O)(=O)N2CCC(C(=O)NCc3cccnc3)CC2)cc1	.	.	.	.	.	.
COc1ccc(CN2CC(C(=O)N3CCOCC3)CC2=O)cc1 (configuration not stated)	.	.	.	.	.	.
N#Cc1c(NC(=O)CSc2ncn[nH]2)sc2c1CCCCC2	.	/	71	/	.	.
COc1ccc(N(C)S(=O)(=O)c2cccc(C(=O)NCC3CCCO3)c2)cc1 (configuration not stated)	.	.	63	.	.	.
COc1ccccc1N=c1sc2ccccc2n1C	77	.	.	.	.	.
COc1ccc(-c2nc(CSCC(=O)N3CCc4ccccc43)c(C)o2)cc1OC	.	.	.	.	.	.
COc1ccc(C(=O)Nc2cccc(-c3nc4ncccc4o3)c2C)cc1	.	.	64	.	.	.
COc1ccccc1CNC(=O)c1ccccc1OC	77	.	.	.	.	3.8
CC(C)(C)C(=O)Nc1ccc(C(=O)N/N=C/c2ccccc2OC(=O)c2ccccc2)cc1	64.1	.	.	.	.	.
CSc1nsc(/C=C/Nc2ccc(Cl)cc2)c1C#N	.	.	.	.	.	.
CCn1cc(C(=O)NCc2ccccc2OC)c(=O)c2ccc(C)nc21	.	/	.	/	.	.
Cc1cc(C(c2ccc(C)o2)c2ccc(C)o2)c(O)c([N+](=O)[O-])c1	65	.	95	.	.	.
CCC(C)N=CC1=C(O)CC(c2ccccc2)CC1=O (configuration not stated)	52	.	.	.	.	.
CSc1ccc2[nH]c(=O)cc(C)c2c1	.	.	.	.	.	.
COC(=O)CNC(=O)COc1ccccc1	.	.	.	.	.	.
O=C(CCC1CCCCC1)Nc1ccc(S(=O)(=O)Nc2nccs2)cc1	.	.	63	.	.	.
Cc1ccc(-c2csc(=S)n2CC(=O)OCC(=O)NCc2ccc(F)cc2)cc1	80	.	87	.	.	.
O=C1C2CC=C(Cl)CC2C(=O)N1CC1Cc2ccccc2CO1 (configuration not stated)	.	.	.	.	.	.
Cc1ccc(-c2cc(C(=O)Nc3nn[nH]n3)c3ccccc3n2)cc1	.	.	.	.	.	.
O=C(O)c1ccccc1C(=O)N1CCN(c2ccccc2)CC1	.	.	.	.	.	.
O=C(Nc1ncnc2sc3c(c12)CCC3)c1ccco1	.	.	.	.	.	2.4
Cc1ccc(NS(=O)(=O)c2ccc(NC(=O)[C@@H]3CCCC[C@@H]3C(=O)O)cc2)c(C)c1	.	.	.	.	.	.
O=C1CN(c2ccc(Cl)cc2)C(=O)CN1NC(=S)Nc1ccc(Cl)cc1	.	.	.	.	.	.
CC(NC(=O)c1cnc2n(c1=O)CCS2)c1ccccc1 (configuration not stated)	.	.	.	.	.	.
CN1CC=C2C(C#N)=C(N)C(C#N)(C#N)C(c3cccc(Cl)c3Cl)C2C1 (configuration not stated)	93	/	91	/	.	.
SMILES	CYP2C19 inh	PLK1 kinase inh	CYP2C9 inhib	PLK1 PBD inh	CYP2C19 activ	CYP2C9 activ
O=C(N/C=C/c1ccc(Cl)cc1)NCc1ccc(Cl)cc1	.	.	.	.	.	.
O=C(CCN1C(=O)C2C3C=CC(C3)C2C1=O)N1CC(=O)N(CCc2ccccc2)C(=O)C1 (configuration not stated)	.	/	.	/	.	.
O=C(OCC1CC(c2ccccn2)=NO1)c1ccc(Br)cc1 (configuration not stated)	77	/	82	/	.	.
C=CCSc1nnc2c(n1)OC=Nc1ccc(Br)cc1-2	52.6	.	60.4	.	.	.
Cn1c(NC(=O)C2CC2)cc(=O)n(C)c1=O	.	.	.	.	.	.
C=CCOc1ccc(/C=C/C(C)=N\O)cc1	.	.	.	.	.	.
CCOC(=O)Cc1c(C)c2c(C)nn(-c3ccccc3)c2oc1=O	.	.	.	.	.	.
COc1ccc(/C=C\C(=O)CC(O)(c2ccccc2)C(F)(F)F)cc1 (configuration not stated)	.	.	.	.	.	.
